# Reference: PubChem BioAssay AID1159580 (chemical genetic matrix, 2015)
# Screen size: about 5,500 compounds; about 2,000 (36%) were called active. Inconclusive results (about 18%) are left out. This is one part of the list. Values without a mark were called inactive. No stated cut-off is given here; in the data, active means normalized growth mostly below about 0.91 (no sharp cut-off); inconclusive means no clear call, values can overlap the other calls; inactive means mostly above about 0.92.
# Test: chemical genetic growth profiling, strain panel (AID 1159580);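 further: tested at 20 µM; growth read once vehicle control cultures reached saturation at 30 °C; 1 = growth at the plate median or of vehicle wells; lower values mean less growth of the strain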
# Settings: S. cerevisiae deletion strains, growth OD
smiles,measurement,setting,value
C[C@@H]1CC[C@@]2(NC1)O[C@H]1C[C@H]3C4CC=C5C[C@@H](O)CC[C@]5(C)C4CC[C@]3(C)C1[C@@H]2C (some centres undefined),normalized growth,"locus YJL187C, strain SWE1 (second series), hits give low values",0.103 (active)
same,normalized growth,"locus YJR066W, strain TOR1, hits give low values",0.985
same,normalized growth,"locus YJR075W, strain HOC1, hits give low values",0.119 (active)
same,normalized growth,"locus YKL009W, strain mrt4, hits give low values",0.807 (active)
same,normalized growth,"locus YKL068W, hits give low values",1.01
same,normalized growth,"locus YKL085W, strain MDH1 (second series), hits give low values",0.942
same,normalized growth,"locus YKL085W, strain MDH1, hits give low values",0.942
same,normalized growth,"locus YKL160W, strain elf1, hits give low values",0.12 (active)
same,normalized growth,"locus YKR001C, strain vps1, hits give low values",0.0859 (active)
same,normalized growth,"locus YKR026C, strain gcn3, hits give low values",0.0875 (active)
same,normalized growth,"locus YKR091W, strain srl3, hits give low values",0.109 (active)
same,normalized growth,"locus YLL001W, strain dnm1, hits give low values",0.074 (active)
same,normalized growth,"locus YLL026W, hits give low values",0.0713 (active)
same,normalized growth,"locus YLL041C, strain sdh2, hits give low values",0.075 (active)
same,normalized growth,"locus YLR027C, strain aat2, hits give low values",0.0705 (active)
same,normalized growth,"locus YLR039C, strain RIC1, hits give low values",0.33 (active)
same,normalized growth,"locus YLR058C, strain SHM2, hits give low values",0.0802 (active)
same,normalized growth,"locus YLR102C, strain apc9, hits give low values",0.088 (active)
same,normalized growth,"locus YLR113W, strain HOG1, hits give low values",1.04
same,normalized growth,"locus YLR221C, strain rsa3, hits give low values",0.0678 (active)
same,normalized growth,"locus YLR258W, strain gsy2, hits give low values",0.0842 (active)
same,normalized growth,"locus YLR262C, strain YPT6 (second series), hits give low values",0.341 (active)
same,normalized growth,"locus YLR268W, strain sec22, hits give low values",0.0987 (active)
same,normalized growth,"locus YLR320W, strain mms22, hits give low values",0.091 (active)
same,normalized growth,"locus YLR342W, strain FKS1 (second series), hits give low values",0.0987 (active)
same,normalized growth,"locus YLR342W, strain FKS1, hits give low values",0.0952 (active)
same,normalized growth,"locus YLR357W, strain rsc2, hits give low values",0.172 (active)
same,normalized growth,"locus YLR370C, strain arc18, hits give low values",0.066 (active)
same,normalized growth,"locus YLR371W, strain rom2, hits give low values",0.0867 (active)
same,normalized growth,"locus YLR384C, strain iki3, hits give low values",0.702 (active)
same,normalized growth,"locus YLR418C, strain cdc73, hits give low values",0.127 (active)
same,normalized growth,"locus YML016C, strain PPZ1, hits give low values",0.0701 (active)
same,normalized growth,"locus YML032C, strain rad52, hits give low values",0.112 (active)
same,normalized growth,"locus YML120C, strain ndi1, hits give low values",0.0773 (active)
same,normalized growth,"locus YML124C, strain tub3, hits give low values",0.0964 (active)
same,normalized growth,"locus YMR058W, strain fet3, hits give low values",0.0836 (active)
same,normalized growth,"locus YMR078C, strain ctf18, hits give low values",0.0876 (active)
same,normalized growth,"locus YMR125W, strain sto1, hits give low values",0.089 (active)
same,normalized growth,"locus YMR129W, hits give low values",0.0739 (active)
same,normalized growth,"locus YMR205C, strain PFK2, hits give low values",0.15 (active)
same,normalized growth,"locus YMR223W, strain ubp8, hits give low values",0.0986 (active)
same,normalized growth,"locus YMR231W, strain pep5, hits give low values",0.319 (active)
same,normalized growth,"locus YMR307W, strain GAS1, hits give low values",0.145 (active)
same,normalized growth,"locus YNL067W, strain RPL9B, hits give low values",0.132 (active)
same,normalized growth,"locus YNL071W, strain lat1, hits give low values",0.0643 (active)
same,normalized growth,"locus YNL183C, strain NPR1, hits give low values",0.989
same,normalized growth,"locus YNL209W, strain ssb2, hits give low values",0.19 (active)
same,normalized growth,"locus YNL233W, strain BNI4, hits give low values",0.0774 (active)
same,normalized growth,"locus YNL248C, strain rpa49, hits give low values",0.079 (active)
same,normalized growth,"locus YNL250W, strain rad50, hits give low values",0.889 (active)
same,normalized growth,"locus YNL271C, strain bni1, hits give low values",0.848 (active)
same,normalized growth,"locus YNL298W, strain CLA4, hits give low values",0.767 (active)
same,normalized growth,"locus YNL307C, strain MCK1, hits give low values",0.0706 (active)
same,normalized growth,"locus YNL322C, strain KRE1 (second series), hits give low values",0.0978 (active)
same,normalized growth,"locus YNR049C, strain mso1, hits give low values",0.0668 (active)
same,normalized growth,"locus YNR052C, strain pop2, hits give low values",0.282 (active)
same,normalized growth,"locus YOL012C, strain htz1",0.198
same,normalized growth,"locus YOL147C, strain pex11, hits give low values",0.0757 (active)
same,normalized growth,"locus YOR001W, strain rrp6, hits give low values",0.083 (active)
same,normalized growth,"locus YOR061W, strain CKA2, hits give low values",0.0862 (active)
same,normalized growth,"locus YOR069W, strain VPS5, hits give low values",0.104 (active)
same,normalized growth,"locus YOR070C, strain gyp1, hits give low values",0.151 (active)
same,normalized growth,"locus YOR080W, strain dia2, hits give low values",0.277 (active)
same,normalized growth,"locus YOR083W, strain WHI5, hits give low values",0.134 (active)
same,normalized growth,"locus YOR106W, strain vam3, hits give low values",0.0987 (active)
same,normalized growth,"locus YOR136W, strain idh2, hits give low values",0.108 (active)
same,normalized growth,"locus YOR144C, strain elg1, hits give low values",0.0812 (active)
same,normalized growth,"locus YOR184W, strain ser1, hits give low values",0.0846 (active)
same,normalized growth,"locus YOR231W, strain MKK1, hits give low values",1.03
same,normalized growth,"locus YOR265W, strain rbl2, hits give low values",0.0812 (active)
same,normalized growth,"locus YOR270C, strain vph1, hits give low values",0.0993 (active)
same,normalized growth,"locus YOR290C, strain snf2, hits give low values",0.074 (active)
same,normalized growth,"locus YOR316C, strain cot1, hits give low values",0.0883 (active)
same,normalized growth,"locus YPL051W, strain arl3, hits give low values",0.436 (active)
same,normalized growth,"locus YPL055C, strain LGE1, hits give low values",0.137 (active)
same,normalized growth,"locus YPL078C, strain atp4, hits give low values",0.0699 (active)
same,normalized growth,"locus YPL106C, strain sse1, hits give low values",0.154 (active)
same,normalized growth,"locus YPL240C, strain hsp82, hits give low values",0.0838 (active)
same,normalized growth,"locus YPL256C, strain CLN2, hits give low values",1.07
same,normalized growth,"locus YPR119W, strain clb2, hits give low values",0.0943 (active)
same,normalized growth,"locus YPR141C, strain kar3, hits give low values",1.06
same,normalized growth,"locus YPR163C, strain tif3, hits give low values",0.0947 (active)
same,normalized growth,"locus YPR167C, strain met16, hits give low values",0.0878 (active)
same,normalized growth,"strain wtn01, hits give low values",0.0815 (active)
